Data published in PubChem BioAssay (NCI).
The panel holds about 83,000 compounds, 20% with a hit somewhere; the sample as a whole holds those more often.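 Each cell line was grown in a 96-well plate and treated with one concentration of compound for 48 hours. Values below 10 were considered active.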 A number with no mark means an inactive call. Calls of active or inactive are those of the source.

Tested on: HCT-15 colon
Test: NCI-60 one-dose screen, 48 h (100 = growth as untreated, 0 = no growth, -100 = all killed)
Conditions: 10 µM unless noted

Row | Structure (SMILES) | growth
1 | COc1ccc(NC2=C(Cl)C(=O)C(C)=C(C)C2=O)cc1OC | 96.1%
2 | Cn1ccnc1C(=O)/C=C/c1ccc(NC(=O)Nc2ccc(F)cc2)cc1 | 21%
3 | O=C(CCN1C(=O)/C(=C/c2ccccc2)SC1=S)N1CCOCC1 | 53.7%
4 | Cc1ccc(CNS(=O)(=O)/N=C2\NC(=O)NC2=C(Cl)Cl)cc1 | 95.3%
5 | N#Cc1c(-c2ccc(Cl)cc2)nc(SCc2ccc(F)cc2)nc1N1CCNCC1 | 1.29% (active)
6 | Clc1ccc(-c2cn3cc(Cc4ccc(Cl)c(Cl)c4)sc3n2)cc1 | 60.7%
7 | COc1ccc(/C=N/NC(=O)c2[nH]c3ccc(Br)cc3c2-c2ccccc2)o1 | 10.7%
8 | O=C(Nc1nc2ccc(O)cc2s1)c1cccc(C(F)(F)F)c1 | 47.1%

Tested on: HT29 colon
Test: as above
Conditions: 10 µM unless noted

Row | Structure (SMILES) | growth
9 | Cc1ccc2c(n1)C(=O)C(Cl)=C(Nc1cccc(C(C)C)c1)C2=O | 97%
10 | Cn1c(SCC(=O)c2cccs2)nc2ccccc2c1=O | 106%
11 | CCCC(=O)NC(c1ccc(N(CC)CC)cc1)c1cc(C)c2cccnc2c1O (stereo not given) | 36.4%
12 | COC(=O)C1CCCN(S(=O)(=O)/N=C2\NC(=O)NC2=C(Cl)Cl)C1 (stereo not given) | 116%
13 | O=C(N/N=C/c1ccc([N+](=O)[O-])s1)c1[nH]c2ccc(Br)cc2c1-c1ccccc1 | -22.4% (active)
14 | C=C1CC[C@H]2[C@@](C)(CCC3OC(c4ccc(OCc5cn(C6CC(OC(C)=O)C(OC(C)=O)C(COC(C)=O)O6)nn5)cc4)OC[C@]32C)[C@@H]1/C=C/C1=CCOC1=O (stereo not given in full) | 84.1%
15 | COc1ccc([C@@H]2c3[nH]c4ccccc4c3CC3C(=O)N(C4CCN(Cc5c(F)cccc5F)CC4)CC(=O)N32)c(OC)c1 (stereo not given in full) | 44% [5.26 µM]
16 | O=C(N/N=C/c1ccc(Br)s1)c1[nH]c2ccc(Br)cc2c1-c1ccccc1 | 5.61% (active)
17 | O=C1c2c(c3c4cccnc4[nH]c3c3ccc4ccccc4c23)C(=O)N1CCO | 75.6%
18 | Nc1c(C(=O)Nc2ccc(C(F)(F)F)cc2)sc2nc(-c3cnccn3)cc(-c3cccs3)c12 | 95%
19 | CSc1ccc2c(c1)N(C(=O)/C(C#N)=C/c1c[nH]c3ccccc13)c1ccccc1S2 | 12.2%
20 | Cc1cc(C(=O)Nc2sc3c(c2C(N)=O)CCC(=O)C3)ccc1OCCN1CCCCC1 | 96.2%
21 | CN(C)c1ccc(/C=c2\sc3nc4ccccc4n3c2=O)cc1 | 107%
22 | CN(C)c1ccc(/C=C2\Cc3c(F)ccc(Br)c3C2=O)cc1 | 104%
23 | CN1CCN(Cc2ccc(NC(=O)c3cncc(C#Cc4cnc5ccc(N6CCSCC6)nn45)c3)cc2C(F)(F)F)CC1 | -50.1% (active)
24 | COc1cc(/C=C/C(=O)c2ccc(C)cc2)ccc1Oc1nc(NCCO)nc(N2CCOCC2)n1 | 19.4%
25 | O=C(CSc1nnc(-c2ccc3nc(-c4ccc(Cl)cc4)[nH]c3c2)o1)Nc1ccc(C(=O)/C=C/c2ccc(Cl)cc2)cc1 | 100%
26 | C#Cc1nc(C2=C(C)C(=N\O)/C(=N/O)C2)cs1 | 111%
27 | CCOc1ccc2nc(NC(=O)c3ccc(C(F)(F)F)cc3)sc2c1 | 97.9%
28 | CC(O)C(NC(=O)C1CCCN1C(=O)CNC(=O)C1CC(=O)NCC(=O)NC(Cc2c[nH]c3ccccc23)C(=O)NC(Cc2ccc(O)cc2)C(=O)NCC(=O)NC(CO)C(=O)NC(CCC(N)=O)C(=O)NC(Cc2c[nH]c3ccccc23)C(=O)N1)C(=O)NCC(=O)NC(CCC(N)=O)C(=O)NC(CCCNC(=N)N)C(=O)NC(CC(=O)O)C(=O)O (stereo not given) | 106%
29 | CC1=C(C)C(=O)C(Nc2ccccc2)=C(Cl)C1=O | 99.1%
30 | CO/N=C1\CCc2c(sc(NC(=O)c3cccc(C(F)(F)F)c3)c2C(N)=O)C1 | 51.2%
31 | COc1ccc(CNS(=O)(=O)/N=C2\NC(=O)NC2=C(Cl)Cl)cc1 | 8.17% (active)
32 | NS(=O)(=O)c1cccc(Nc2nc(SCC(=O)c3ccc([N+](=O)[O-])cc3)nc3ccccc23)c1 | 71.2%
33 | Cn1ccnc1C(=O)/C=C/c1ccc(NC(=O)Nc2ccccc2)cc1 | 3.3% (active)
34 | CCOC(=O)c1sc(N)c(C(=O)OCC)c1C | 43.4%
35 | CN(C)S(=O)(=O)c1oc(-c2ccccc2)nc1C#N | 35.1%
